Results from a collection of fitness landscapes (doi:10.1016/j.celrep.2020.107928).
Over roughly 81,000 sequences, “one-hybrid fitness for binding parS DNA” has its median near -0.17; the highest 2% begin near 0.51. Many of the other results were omitted from the sample, so the highest values are more common in it than they were.

B1: Caulobacter ParB omega fusion; a variant is named by its letters at X, in order, B8GW30 (parent)
chain: MESVVVGEPGMSEGRRGLGRGLSALLGEVDAAPAQAPGEQLGGSREAPIEILQRNPDQPRRTFREEDLEDLSNSIREKGVLQPILVRPSPDTAGEYQIVAGERAWRAAQRAGLKTVPIMVRELDDLAVLEIGIIENVQRADLNVLEEALSYKVLMEKFERTQENIAQTIGKSXSHVANXMRLLXLPDEVQSYLVSGELTAXHARAIAAAADPVALAKQIIEGGLSVRETEALARKAPNLSAGKSKGGRPPRVKDTDTQALESDLSSVLGLDVSIDHRGSTGTLTITYATLEQLDDLCNRLTRGI

Variants of: B1
Experiment: one-hybrid fitness for binding parS DNA (scaled: cognate 1, non-cognate 0); higher = stronger binding
Conditions: with parS DNA site
Summary of the method: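 Fitness here means the log change in variant-to-wild-type read ratio between plasmids sequenced before and after selection. That scale was set so cognate equals 1 and non-cognate equals 0. The selection was a bacterial one-hybrid screen of Caulobacter ParB libraries, four specificity codons randomised, in E. coli USO carrying a HIS3 reporter with the site 19 bp from the promoter, grown 48 hours at 37°C on M9-minus-histidine with 0.1 mM IPTG and 5 mM 3-AT.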
LYTA was tested, and the “one-hybrid fitness for binding parS DNA” value was no more than 0.2.
In the case of EYRT, the “one-hybrid fitness for binding parS DNA” value is reported as no more than 0.2.
PNAE was tested, and the “one-hybrid fitness for binding parS DNA” value was no more than 0.2.
With HFHS the “one-hybrid fitness for binding parS DNA” value was no more than 0.2.
For VVVF, the “one-hybrid fitness for binding parS DNA” value was no more than 0.2.
PGKV was tested, and the “one-hybrid fitness for binding parS DNA” value was no more than 0.2.
For GQNG, the “one-hybrid fitness for binding parS DNA” value was no more than 0.2.
With PYHE the “one-hybrid fitness for binding parS DNA” value was no more than 0.2.
FDPI was tested, and the “one-hybrid fitness for binding parS DNA” value was no more than 0.2.
For RFFL, the “one-hybrid fitness for binding parS DNA” value was no more than 0.2.
For AVTF, the “one-hybrid fitness for binding parS DNA” value was no more than 0.2.
With CQAV the “one-hybrid fitness for binding parS DNA” value was no more than 0.2.
In the case of NQES, the “one-hybrid fitness for binding parS DNA” value is reported as no more than 0.2.
In the case of RRCF, the “one-hybrid fitness for binding parS DNA” value is reported as no more than 0.2.
With RRDR the “one-hybrid fitness for binding parS DNA” value was no more than 0.2.
For RRYC, the “one-hybrid fitness for binding parS DNA” value was 0.63.
RRDC was tested, and the “one-hybrid fitness for binding parS DNA” value was 0.701.
For RRCC, the “one-hybrid fitness for binding parS DNA” value was 0.619.
With NRYC the “one-hybrid fitness for binding parS DNA” value was no more than 0.2.
For RRCH, the “one-hybrid fitness for binding parS DNA” value was no more than 0.2.
DRYC was tested, and the “one-hybrid fitness for binding parS DNA” value was no more than 0.2.
In the case of RRDQ, the “one-hybrid fitness for binding parS DNA” value is reported as no more than 0.2.
LWSC was tested, and the “one-hybrid fitness for binding parS DNA” value was no more than 0.2.
LRPV was tested, and the “one-hybrid fitness for binding parS DNA” value was no more than 0.2.
For PQAG, the “one-hybrid fitness for binding parS DNA” value was no more than 0.2.
With ETTN the “one-hybrid fitness for binding parS DNA” value was no more than 0.2.
In the case of QYKG, the “one-hybrid fitness for binding parS DNA” value is reported as no more than 0.2.
CTWT was tested, and the “one-hybrid fitness for binding parS DNA” value was no more than 0.2.
For MGFG, the “one-hybrid fitness for binding parS DNA” value was no more than 0.2.
For GQDP, the “one-hybrid fitness for binding parS DNA” value was no more than 0.2.
With EEAD the “one-hybrid fitness for binding parS DNA” value was no more than 0.2.
With RRFQ the “one-hybrid fitness for binding parS DNA” value was no more than 0.2.
For RRAT, the “one-hybrid fitness for binding parS DNA” value was 0.562.
With RRAF the “one-hybrid fitness for binding parS DNA” value was no more than 0.2.
RRFK was tested, and the “one-hybrid fitness for binding parS DNA” value was no more than 0.2.
With RRAQ the “one-hybrid fitness for binding parS DNA” value was no more than 0.2.
RRFT was tested, and the “one-hybrid fitness for binding parS DNA” value was 0.623.
In the case of PVDT, the “one-hybrid fitness for binding parS DNA” value is reported as no more than 0.2.
In the case of CRAT, the “one-hybrid fitness for binding parS DNA” value is reported as no more than 0.2.
For RDEQ, the “one-hybrid fitness for binding parS DNA” value was no more than 0.2.
RRAM was tested, and the “one-hybrid fitness for binding parS DNA” value was 0.271.
RRFF was tested, and the “one-hybrid fitness for binding parS DNA” value was no more than 0.2.
For RRAK, the “one-hybrid fitness for binding parS DNA” value was no more than 0.2.
RRFR was tested, and the “one-hybrid fitness for binding parS DNA” value was no more than 0.2.
RRFC was tested, and the “one-hybrid fitness for binding parS DNA” value was 0.679.
RRAC was tested, and the “one-hybrid fitness for binding parS DNA” value was 0.597.
STSS was tested, and the “one-hybrid fitness for binding parS DNA” value was no more than 0.2.
With HRSN the “one-hybrid fitness for binding parS DNA” value was no more than 0.2.
NLCV was tested, and the “one-hybrid fitness for binding parS DNA” value was no more than 0.2.
TTRK was tested, and the “one-hybrid fitness for binding parS DNA” value was no more than 0.2.
For RAYN, the “one-hybrid fitness for binding parS DNA” value was 0.445.
With RALS the “one-hybrid fitness for binding parS DNA” value was 1.03.
In the case of RAID, the “one-hybrid fitness for binding parS DNA” value is reported as no more than 0.2.
RAYS was tested, and the “one-hybrid fitness for binding parS DNA” value was 1.03.
In the case of RALH, the “one-hybrid fitness for binding parS DNA” value is reported as 0.211.
In the case of RAYP, the “one-hybrid fitness for binding parS DNA” value is reported as no more than 0.2.
RALN was tested, and the “one-hybrid fitness for binding parS DNA” value was 0.431.
With RAPS the “one-hybrid fitness for binding parS DNA” value was 0.673.
RAPN was tested, and the “one-hybrid fitness for binding parS DNA” value was no more than 0.2.
RAIS was tested, and the “one-hybrid fitness for binding parS DNA” value was 0.942.
With RAIN the “one-hybrid fitness for binding parS DNA” value was 0.301.
RAPP was tested, and the “one-hybrid fitness for binding parS DNA” value was no more than 0.2.
In the case of MHTT, the “one-hybrid fitness for binding parS DNA” value is reported as no more than 0.2.
For SHEG, the “one-hybrid fitness for binding parS DNA” value was no more than 0.2.
In the case of FDNL, the “one-hybrid fitness for binding parS DNA” value is reported as no more than 0.2.
With CPKA the “one-hybrid fitness for binding parS DNA” value was no more than 0.2.
With QTHW the “one-hybrid fitness for binding parS DNA” value was no more than 0.2.
In the case of PVVK, the “one-hybrid fitness for binding parS DNA” value is reported as no more than 0.2.
LDQC was tested, and the “one-hybrid fitness for binding parS DNA” value was no more than 0.2.
With EKET the “one-hybrid fitness for binding parS DNA” value was no more than 0.2.
With RKYY the “one-hybrid fitness for binding parS DNA” value was 0.377.
In the case of VKMG, the “one-hybrid fitness for binding parS DNA” value is reported as no more than 0.2.
With GMPS the “one-hybrid fitness for binding parS DNA” value was no more than 0.2.
With RARS the “one-hybrid fitness for binding parS DNA” value was 0.908.
In the case of RAIT, the “one-hybrid fitness for binding parS DNA” value is reported as 0.682.
RARN was tested, and the “one-hybrid fitness for binding parS DNA” value was 0.419.
RAWP was tested, and the “one-hybrid fitness for binding parS DNA” value was no more than 0.2.
With RAWS the “one-hybrid fitness for binding parS DNA” value was 1.05.
RAPT was tested, and the “one-hybrid fitness for binding parS DNA” value was 0.434.
For RAIP, the “one-hybrid fitness for binding parS DNA” value was no more than 0.2.
In the case of RAWD, the “one-hybrid fitness for binding parS DNA” value is reported as no more than 0.2.
With RARH the “one-hybrid fitness for binding parS DNA” value was no more than 0.2.
In the case of GPSP, the “one-hybrid fitness for binding parS DNA” value is reported as no more than 0.2.
With PSKI the “one-hybrid fitness for binding parS DNA” value was no more than 0.2.
With CYMT the “one-hybrid fitness for binding parS DNA” value was no more than 0.2.
In the case of DQPL, the “one-hybrid fitness for binding parS DNA” value is reported as no more than 0.2.
FLGS was tested, and the “one-hybrid fitness for binding parS DNA” value was no more than 0.2.
In the case of RIRH, the “one-hybrid fitness for binding parS DNA” value is reported as 0.29.
RIYF was tested, and the “one-hybrid fitness for binding parS DNA” value was 0.265.
RIYG was tested, and the “one-hybrid fitness for binding parS DNA” value was 1.03.
In the case of RIYK, the “one-hybrid fitness for binding parS DNA” value is reported as no more than 0.2.
In the case of RIRG, the “one-hybrid fitness for binding parS DNA” value is reported as 0.955.
For RIRN, the “one-hybrid fitness for binding parS DNA” value was 0.395.
PSLL was tested, and the “one-hybrid fitness for binding parS DNA” value was no more than 0.2.
FVQI was tested, and the “one-hybrid fitness for binding parS DNA” value was no more than 0.2.
SSST was tested, and the “one-hybrid fitness for binding parS DNA” value was no more than 0.2.
For LRVT, the “one-hybrid fitness for binding parS DNA” value was no more than 0.2.
In the case of AKQS, the “one-hybrid fitness for binding parS DNA” value is reported as no more than 0.2.
